WRN helicase inh = qHTS for Inhibitors of WRN Helicase; Bifunctional 3'-5' exonuclease/ATP-dependent helicase WRN (Homo sapiens), Q14191; WRN helicase unwinding, fluorescent forked duplex, kinetic; Potency, µM (doses to about 114 µM), most hits filed as inhibitors; 360,000 compounds, 0.46% hits; AID 651768, 2012; also: nearly all actives have a fitted effect of over 55% in size
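Screening of the MLSMR collection measured strand separation of a quenched forked DNA duplex (100 nM) by 20 nM WRN with 2 mM ATP, all final. Compounds were preincubated with enzyme 15 min at room temperature.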
POLB inh = qHTS Assay for Inhibitors of DNA Polymerase Beta; P06746; Pol beta primer extension/strand displacement, fluorescence kinetic; Potency, µM (top dose mostly 114 µM), hits mostly inhibitors; 340,000 compounds, 1.3% hits
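Homogeneous kinetic assay of primer extension and strand displacement by 10 nM Pol beta, preincubated 15 min at room temperature with compound before 50 nM substrate (final) was added. Read at 0 and 10 min; four-parameter Hill fit.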
Pol eta inh-1 = qHTS for Inhibitors of Polymerase Eta; DNA polymerase eta (Homo sapiens), Q9Y253; recombinant Pol eta, fluorescent DNA replication assay; Potency, µM (top dose mostly 114 µM), usual class: inhibitors; 390,000 compounds, 1.2% hits; AID 588591, 2011
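Pol eta (10 nM) was preincubated with compounds for 15 min at room temperature, after which fluorescent replication substrate (50 nM final) was added to start the reaction. Fluorescence was read kinetically at 0 and 10 min.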
Pol kappa inh-1 = qHTS for Inhibitors of Polymerase Kappa. purified Pol kappa, fluorescent DNA synthesis assay, 10 min. Potency, µM (doses to about 107 µM), actives largely listed as inhibitors. DNA polymerase kappa (Homo sapiens), Q9UBT6. 400,000 compounds, 0.53% hits
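Enzyme at 10 nM met test compounds for 15 min at room temperature. Substrate addition (50 nM final) began the reaction, which was monitored by fluorescence at 0 and 10 min.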
POLI inh = qHTS for Inhibitors of Polymerase Iota. Pol iota fluorescent replication assay, 10 min. Potency, µM (doses to about 115 µM), usual class: inhibitors. 390,000 compounds, 1% hits. AID 588590, 2011
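Fluorescent replication assay read twice, at 0 min and 10 min after adding 50 nM (final) substrate. Enzyme (10 nM) and compounds were first incubated 15 min at room temperature; enzyme-free buffer wells were negative controls.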
PI5P4Ka inh = qHTS for Inhibitors of phosphatidylinositol 5-phosphate 4-kinase (PI5P4K); Phosphatidylinositol 5-phosphate 4-kinase type-2 alpha (Homo sapiens), P48426; PI5P4Kalpha enzyme, ADP-Glo luminescence, 60 min; stronger effect = lower value; max response, %; 330,000 compounds, 1.2% hits; active = max response of -50% or lower; inconclusive = between -30% and -50%; inactive = -30% or higher; also: value at the top dose of about 77 µM
Target sequence (P48426 whole entry, looked up): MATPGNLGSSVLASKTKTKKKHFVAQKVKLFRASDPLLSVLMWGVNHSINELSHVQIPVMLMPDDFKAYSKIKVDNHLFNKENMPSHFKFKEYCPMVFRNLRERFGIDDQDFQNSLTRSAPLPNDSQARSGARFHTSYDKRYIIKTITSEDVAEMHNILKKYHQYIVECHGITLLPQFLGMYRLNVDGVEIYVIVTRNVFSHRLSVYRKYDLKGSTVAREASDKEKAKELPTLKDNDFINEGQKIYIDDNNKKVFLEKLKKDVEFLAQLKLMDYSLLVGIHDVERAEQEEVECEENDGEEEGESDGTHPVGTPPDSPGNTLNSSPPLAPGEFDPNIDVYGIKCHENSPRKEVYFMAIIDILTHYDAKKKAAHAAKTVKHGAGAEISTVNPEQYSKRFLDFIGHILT
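Controls without substrate or without enzyme flank wells where PI5P4Kalpha converts substrate using 5 microM ATP (final). Incubation lasts 60 minutes at room temperature; ADP formed is read by ADP-Glo luminescence.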
HEK293 viability = Secondary Assay for Inhibitors of Human Galactokinase (GALK): HEK-293 Cell Viability Assay | Potency, µM (top dose mostly 46.1 µM), actives largely listed as inhibitors | shares compounds with Pol eta inh-1 | AID 2547, 2010 | 170 compounds, 10% hits | HEK-293 viability, ATP luminescence (CellTiter-Glo), 24/48 h
Pol kappa inh-2 = qHTS for Inhibitors of Polymerase Kappa: Confirmatory Assay for Cherry-picked Compounds; shares compounds with Pol eta inh-1; purified Pol-kappa, fluorescent strand-displacement substrate; Potency, µM, hits mostly inhibitors; 920 compounds, 76% hits
Pol eta inh-2 = qHTS for Inhibitors of Polymerase Eta: Confirmatory Assay for Cherry-picked Compounds; shares compounds with Pol eta inh-1; Pol eta primer extension, TAMRA/BHQ fluorescence, 10 min; Potency, µM, most hits filed as inhibitors; 2,600 compounds, 64% hits; AID 720502, 2013
Each line names hits and unclear results; the compound was inactive in the other large screens (follow-up assays come after a bar, where shown). The list is not random: actives were taken first. Their share in the collection is about 2.8%. Unless noted, calls follow the shape of the dose curve; as a rule, active = well fitted curve in the direction sought with a large enough effect; inconclusive = small, poorly fitted or top-dose-only effect, or another doubt; inactive = no such curve, though single readings can be large; an effect the other way counts as inactive or inconclusive.

COc1ccc(C2c3c(oc4ccccc4c3=O)C(=O)N2CCN2CCOCC2)cc1OC (stereo not drawn)	none (no result: POLB inh)
COC(=O)c1cc2sc(C)cc2n1CC(=O)Nc1cccc(SC)c1	none (no result: WRN helicase inh, PI5P4Ka inh)
O=C(Nc1nnc(S(=O)(=O)N2CCCc3ccccc32)s1)c1ccccc1Cl	Pol eta inh-1 56.2µM (no result: WRN helicase inh, PI5P4Ka inh) | Pol kappa inh-2 inconclusive
CCCCCCCCCC(=O)NO	none (no result: WRN helicase inh, POLB inh, Pol eta inh-1, POLI inh, PI5P4Ka inh)
CC(C)c1ccc(C2NC(=O)CCC2[N+](=O)[O-])cc1 (stereo not drawn)	none
CCCCNC(=O)C1(C)CCCCN1Cc1ccccc1-c1ccccc1 (stereo not drawn)	none (no result: POLB inh, Pol eta inh-1, Pol kappa inh-1, POLI inh)
COC(=O)[C@@H](Cc1ccccc1)NC(=O)/C=C/[C@H]1O[C@@H](n2cnc3c(NC(=O)c4ccccc4)ncnc32)[C@H](O)[C@@H]1O	none (no result: POLB inh, Pol eta inh-1, Pol kappa inh-1, POLI inh)
O=C(c1coc(=O)c(Br)c1)N1CCCc2ccccc21	WRN helicase inh inconclusive, POLB inh 25µM, Pol eta inh-1 11µM, Pol kappa inh-1 32µM, POLI inh 16µM, PI5P4Ka inh inconclusive | Pol kappa inh-2 42 | Pol eta inh-2 38
O=C1SC(SCc2ccccc2Cl)=N/C1=C\c1ccc(C(=O)O)cc1	POLB inh inconclusive, Pol eta inh-1 50µM, POLI inh inconclusive | Pol eta inh-2 inconclusive
NS(=O)(=O)c1ccc(N=Nc2c(O)ccc3ccccc23)cc1	Pol eta inh-1 inconclusive
COc1cc(C(=O)N/N=C/c2cc([N+](=O)[O-])cs2)cc(OC)c1OC	none
Cc1ccc(CNC(=O)c2cnn(-c3cccc(C)c3)c2C2CCN(C(=O)OC(C)(C)C)CC2)cc1	none (no result: WRN helicase inh, PI5P4Ka inh)
CC(C)OCC(O)CN1CCN(CCN2C(=O)c3cccc4cccc(c34)C2=O)CC1 (stereo not drawn)	POLB inh inconclusive
CCc1cccc(CC)c1NC(=O)CCS(=O)(=O)c1ccc(Br)s1	POLB inh 20µM (no result: WRN helicase inh, PI5P4Ka inh)
Cc1ccc(S(=O)(=O)NN2C(=O)/C(=C/c3cccnc3)SC2=S)cc1	POLI inh inconclusive
Cc1ccc(S(=O)(=O)N2[C@@H](c3ccc(C(C)(C)C)cc3)C(C(=O)O)=CC[C@H]2c2cccc(Cl)c2)cc1	WRN helicase inh 70.8µM, Pol eta inh-1 89.1µM, Pol kappa inh-1 inconclusive, POLI inh inconclusive, PI5P4Ka inh inconclusive (no result: POLB inh) | Pol kappa inh-2 67 | Pol eta inh-2 inconclusive
Cc1cccc(C)c1N1C(=O)[C@@H]2C(c3ccccc3Cl)=NO[C@@H]2C1=O	none
O=c1[nH]n2c(=O)c3c([nH]c2c1N=Nc1cccc(Cl)c1)CCCC3	WRN helicase inh inconclusive, POLB inh inconclusive, Pol eta inh-1 inconclusive | Pol eta inh-2 75.7
CCN(CCCCN1C(=O)c2ccccc2C1=O)c1ccc2c(c1)C(=O)N(C)C2=O	WRN helicase inh inconclusive, Pol eta inh-1 50.1µM, Pol kappa inh-1 inconclusive, POLI inh 15.8µM (no result: PI5P4Ka inh) | Pol eta inh-2 inconclusive
CCN1CCN(Cc2ccc(NC(=O)c3cc(NC(=O)N4CCNC4=O)cc(OC)c3)cc2C(F)(F)F)CC1	none
COc1cc(C(=O)Nc2nonc2-c2ccc(Cl)cc2)cc(OC)c1OC	none (no result: WRN helicase inh, PI5P4Ka inh)
